Screening data (PubChem)
Shown are actives, neighbours in structure and some others; about 1.4% of the full set was active somewhere.
MEX-5 binding = C. elegans MEX-5 TCR-2 RNA binding activity; Q9XUB2; MEX-5/FITC-TCR2 RNA binding, fluorescence polarization; hits give low values; AID 1832; activity score (negative = inhibition of binding), % at 10 µM; 0.38% of 300,000 active;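 active means inhibition past about -25% in most replicates, and total fluorescence under double the plate's negative control median, limit read from the data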;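 further: 0% = DMSO and -100% = 5 µM competing unlabeled TCR2 RNA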
Target sequence (Q9XUB2 whole entry, looked up): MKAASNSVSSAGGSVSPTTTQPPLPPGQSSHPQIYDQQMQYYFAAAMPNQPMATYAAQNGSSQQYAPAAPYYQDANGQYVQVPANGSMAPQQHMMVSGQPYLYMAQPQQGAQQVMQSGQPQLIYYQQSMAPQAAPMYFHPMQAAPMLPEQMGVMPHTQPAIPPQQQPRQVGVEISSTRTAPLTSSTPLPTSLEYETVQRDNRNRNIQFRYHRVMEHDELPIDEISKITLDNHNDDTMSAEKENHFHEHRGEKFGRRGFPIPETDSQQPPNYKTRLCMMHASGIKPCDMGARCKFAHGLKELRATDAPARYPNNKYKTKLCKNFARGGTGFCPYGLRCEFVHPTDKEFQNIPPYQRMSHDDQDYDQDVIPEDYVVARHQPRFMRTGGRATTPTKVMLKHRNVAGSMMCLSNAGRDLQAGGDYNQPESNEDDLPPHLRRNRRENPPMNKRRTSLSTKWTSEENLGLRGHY
MCL1 BIM primary = MCL1-BIM-BH3 interaction inhibition (human). 0.68% of 320,000 active. AID 2057. Q07820. GST-MCL1 / FITC-Bim-BH3 fluorescence polarization. inhibition, % at 10.9 µM;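 active means inhibition above the mean inhibition of all tested compounds plus 3 SD, set per campaign, cut at about 40% in these data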;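 further: 0% = DMSO wells and 100% = unlabeled Bim-BH3 peptide control; higher means more loss of mP so more displacement of Bim peptide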
eLon inh = E. coli protease La inhibition; purified E. coli Lon protease, fluorescence polarization; 0.42% of 360,000 active; inhibition, % at 7.94 µM; in the data active means inhibition above about 13%, passing the limit was not always enough;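 further: 0% = enzyme with probe and DMSO and 100% = no enzyme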
GLD-1 RNA inh = GLD-1-TGE RNA interaction inhibition (C. elegans); purified GLD-1 + fluorescein TGE RNA, fluorescence polarization; inhibition, % at 5.96 µM; 0.44% of 320,000 active;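 active means percent inhibition above a per-plate cutoff, the plate mean of test compounds plus 3 SD, cut at about 30% in these data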;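 further: 0% = DMSO wells with GLD-1 and probe and 100% = wells lacking GLD-1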
BCLXL inh = blocks human Bcl-xL binding to Bim BH3 peptide | 0.7% of 320,000 active | GST-Bcl-xL / FITC-Bim BH3 peptide fluorescence polarization | inhibition, % at 10.9 µM | Q07817;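 active means inhibition above the mean of all tested compounds plus 3 SD, cutoff set per campaign, cut at about 30% in these data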;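 further: 0% = DMSO wells and 100% = unlabeled Bim-BH3 peptide competitor; inhibitors lower millipolarization by displacing the labeled peptide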
Target sequence (Q07817 whole entry, looked up): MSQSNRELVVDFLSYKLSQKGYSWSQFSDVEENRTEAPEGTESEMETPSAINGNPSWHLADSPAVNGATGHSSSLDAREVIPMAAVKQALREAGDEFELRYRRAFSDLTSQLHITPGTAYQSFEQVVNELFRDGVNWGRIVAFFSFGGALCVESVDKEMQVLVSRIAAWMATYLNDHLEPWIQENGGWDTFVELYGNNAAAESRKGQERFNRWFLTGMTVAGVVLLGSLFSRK
Bcl-xL conf = Bcl-xL (human) inhibition, MCL1 counter-screen confirmation; GST-Bcl-xL / FITC-Bim BH3 peptide FP binding; AID 2166; shares compounds with MCL1 BIM primary; 54% of 1,700 active; inhibition, % at 10.9 µM;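 active means inhibition above a cutoff equal to the mean inhibition of all tested compounds plus 3 SD, cut at about 30% in these data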;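 further: 0% = DMSO wells and 100% = unlabeled Bim BH3 control peptide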
MCL1 BIM confirm = MCL1-BIM-BH3 interaction inhibition, confirmation | shares compounds with MCL1 BIM primary | inhibition, % at 10.9 µM | AID 2168 | GST-MCL1 / FITC-Bim-BH3 fluorescence polarization | 61% of 1,700 active;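 active means inhibition above the average of all tested compounds plus 3 SD, cut at about 40% in these data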;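 further: 0% = DMSO wells and 100% = unlabeled Bim-BH3 control peptide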
* marks the source's active call; other numbers are inactive results; · = not tested or not shown.

SMILES | MEX-5 binding | MCL1 BIM primary | eLon inh | GLD-1 RNA inh | BCLXL inh | Bcl-xL conf | MCL1 BIM confirm
CCN(C(=O)C(C)N1C(=O)/C(=C/c2ccco2)SC1=S)C1CCS(=O)(=O)C1 (stereo unspecified) | -1 | 59* | 2 | 12 | 33* | 25 | 56*
COc1ccc(CC(=O)NNC(=O)c2cc(C)[nH]n2)cc1 | -8 | -7 | -2 | 2 | -1 | · | ·
CN=C(NC(=O)Nc1c(C)cccc1C)NC(=O)Nc1c(C)cccc1C | 0 | -3 | -5 | -5 | 4 | · | ·
O=C(CNc1cccc2ccccc12)N/N=C/c1ccc(C(=O)O)cc1 | -4 | 68* | -2 | 6 | 7 | 13 | 52*
Cc1ccc(C(=O)Nc2nnc(CC(=O)N/N=C/c3ccc(O)c(O)c3)s2)cc1 | -1 | 76* | -9 | 11 | 28 | 51* | 80*
Cn1cnnc1SCC(=O)Nc1sc2c(c1C(N)=O)CCC2 | -5 | 56* | -23 | -2 | 20 | 24 | 56*
CCCCCN(C(=O)CCC(=O)OCC(=O)NCCc1ccccc1)c1c(N)n(CCCC)c(=O)[nH]c1=O | · | · | -5 | · | · | · | ·
O=C(NNC(=O)c1ccccc1F)c1cccc(-n2cccc2)c1 | -3 | 65* | -13 | -1 | 7 | 23 | 92*
CCNc1nc(-c2cc(C)n(Cc3ccco3)c2C)cs1 | 0 | 46* | -5 | 14 | 41* | 14 | 18
COc1ccccc1Oc1ccc(NC(=O)c2ccc(Cl)cc2)cc1 | -1 | 1 | -11 | -12 | 2 | · | ·
CC1CN(C(=O)COC(=O)c2cc(=O)[nH]c3ccccc23)CC(C)O1 (stereo unspecified) | · | · | -16 | · | · | · | ·
COc1ccccc1N(CC(=O)NC1CCCC1)C(=O)c1csnn1 | 1 | 69* | 5 | -3 | 3 | 7 | 3
COC(=O)C1=C(C)N(CC(C)C)C(=O)/C1=C\c1cccs1 | -2 | 2 | 4 | 2 | 3 | · | ·
Cc1ccccc1NC(=O)CSc1ccsc1[N+](=O)[O-] | -1 | 67* | -1 | 4 | 18 | 32* | 90*
Cc1cc(C)c(S(=O)(=O)NCc2ccc3c(c2)cc(C)n3C)c(C)c1 | 0 | 0 | 14 | 20 | -1 | · | ·
CCC1=NNc2cccc3c(OC)ccc1c23 | -1 | 126* | · | 11 | 116* | 45* | 38
COc1ccc(/C=N/NC(=O)COc2cccc3ccccc23)c(C(=O)O)c1OC | 0 | 54* | 3 | -5 | 6 | 10 | 23
COCCNC(=O)c1cc2c(c(-c3cccc(C#Cc4ccc(OC)c(OC)c4)c3)n1)[C@H](CCO)N(S(=O)C(C)(C)C)C2 (stereo partly specified) | · | · | -25 | · | · | · | ·
CCN(CC)C(=O)CN1CCC(n2c(C)nc3cc(C(F)(F)F)ccc32)CC1 | -10 | 34 | -14 | 11 | 31* | · | ·
Cc1cc(Br)cn2c(Cc3ccccc3)c(-c3cccc(Br)c3)nc12 | · | · | -6 | · | · | · | ·
COC(=O)C1=C(C)N(CCCC(=O)O)C(=O)NC1c1cc2c(cc1[N+](=O)[O-])OCO2 (stereo unspecified) | -15 | 52* | 13 | 27 | 54* | 6 | 2
Cc1ccc(C(=O)N/C(=C\c2ccc(-c3ccccc3[N+](=O)[O-])o2)C(=O)NCCN(C)C)cc1 | -10 | 66* | 2 | 23 | 56* | 7 | 2
CC1(c2ccc3noc(-c4ccc(F)cc4)c3c2)OCCO1 | -7 | 83* | 8 | 89* | 74* | 78* | 111*
Cc1ccc(C2NC(=O)c3c(sc4c3CCN(C)C4)N2)s1 (stereo unspecified) | -7 | -7 | -123 | -34 | 13 | · | ·
O=C(O)CCC(=O)N1N=C(c2ccco2)CC1c1ccco1 (stereo unspecified) | 1 | 11 | 4 | -6 | 4 | · | ·
SMILES | MEX-5 binding | MCL1 BIM primary | eLon inh | GLD-1 RNA inh | BCLXL inh | Bcl-xL conf | MCL1 BIM confirm
Brc1ccc(C2Nc3cccc4cccc(c34)N2)cc1 | · | · | 4 | · | · | · | ·
Cc1cccc(NC(=O)CNC(=O)c2cccc(-n3cccc3)c2)c1C | -1 | 49* | -12 | -7 | 7 | 7 | 57*
CC1=C(C(=O)Nc2ccccc2)C(c2ccco2)n2ncnc2N1 (stereo unspecified) | 1 | 4 | -2 | 7 | 1 | · | ·
O=c1oc2ccccc2nc1/C=C(\O)c1ccccc1 | 10 | 6 | -5 | 10 | 3 | · | ·
COc1cccc(CNC[C@H]2O[C@@H](n3ccc(N)nc3=O)[C@H](O)[C@@H]2O)c1OCc1ccc(F)cc1Cl | · | · | -5 | · | · | · | ·
COc1ccc2nc3ccccc3nc2c1NC(=O)c1ccc(Cl)cc1 | -31* | 104* | -27 | -3 | 50* | 82* | 105*
O=C(/C=C1\NC2(CCCC2)Cc2ccccc21)C(=O)N/N=C/c1ccc(O)c(O)c1 | -4 | 42* | 6 | -5 | 4 | 31* | 43*
N#CC1=C(N)n2c(s/c(=C\c3ccco3)c2=O)=C(C#N)C1c1ccco1 (stereo unspecified) | -12 | 55* | -18 | 7 | 44* | 104* | 150*
Cc1cccc(S(=O)(=O)NC(=O)C2(C)CCN2C(=O)Cc2cccs2)c1 (stereo unspecified) | · | · | 4 | · | · | · | ·
COc1ccc(NC(=O)CCl)cn1 | -60* | 111* | · | 82* | 105* | 84* | 115*
O=C(O)c1ccccc1-c1ccc(/C=c2\sc3nc4cc(Br)cnc4n3c2=O)o1 | 5 | 60* | -45 | 11 | 38* | -30 | -62
CC(C(=O)O)N1C(=O)/C(=C/C=C/c2ccco2)SC1=S (stereo unspecified) | -87* | 83* | 9 | -4 | 50* | 58* | 87*
O=C(NCc1cccnc1)c1cc(C2CCCCN2S(=O)(=O)c2ccc(F)cc2F)on1 (stereo unspecified) | · | · | -5 | · | · | · | ·
CN1CCN(C(=O)c2ccc3c(c2)NC(=O)/C(=C/c2ccccc2)S3)CC1 | -1 | -1 | 4 | -4 | 2 | · | ·
CC(C)N1CCc2c(sc(NC(=S)NC(=O)c3ccccc3)c2C#N)C1 | 0 | -110 | -122 | -105 | -36 | · | ·
O=C(NC(=S)Nc1cccc2c(O)cccc12)c1ccccc1[N+](=O)[O-] | -3 | 48* | 4 | -2 | 31* | 27 | 27
CC1(C)C[C@H]2C3=CCC4[C@@]5(C)CC[C@H](O)[C@@](C)(CO)C5CC[C@@]4(C)[C@]3(C)C[C@@H](O)[C@@]2(CO)[C@@H](O)[C@@H]1O (stereo partly specified) | · | · | 0 | 7 | · | · | ·
O=C(O)C1Nc2c(C(=O)N3CCOCC3)cccc2C2C=CCC12 (stereo unspecified) | -57* | 68* | 6 | 17 | 50* | 42* | 72*
COc1cccc(CN2C(=O)c3cccc(N)c3C2=O)c1 | -21 | 58* | 18 | 44* | 50* | 33* | 53*
O=C(CSc1ccc(-c2ccco2)nn1)c1ccccc1 | 1 | 42* | 4 | 3 | 22 | 21 | 24
CN(CCc1ccccc1)C(=O)CC1C(=O)NCCN1Cc1ccccn1 (stereo unspecified) | · | · | 7 | · | · | · | ·
O=C1C(=Cc2ccc(Br)o2)C(=O)c2ccccc21 | · | 92* | 7 | 6 | 47* | 43* | 64*
Cn1c(=O)ccc2ccccc21 | · | · | -4 | · | · | · | ·
COc1ccc(Br)cc1/C=c1\sc2nc(-c3ccco3)nn2c1=O | 2 | 80* | -21 | -18 | 40* | 9 | 50*
COc1ccc(N2CCN(C3CCCCC3NS(=O)(=O)c3ccc(Cl)cc3)CC2)cc1 (stereo unspecified) | 0 | -2 | 8 | -12 | -2 | · | ·
